The structures appear in SMILES notation. The campaign covered roughly 39,000 compounds. About 3,300 (8.5%) were called active. The full list was thinned out, with actives kept by preference.

The test system of this test is HepG2. Description: cytotoxicity call (relative viability < 0.9). Particulars: 10 µM.
For the compound `O=C(CN1CCOC1=O)N1CCC2(CCC(=O)N(CCCn3ccnc3)C2)CC1`, the cytotoxicity call is “inactive”.

As to `C[C@H](CO)N1C[C@H](C)[C@@H](CN(C)Cc2ccc(Cl)c(Cl)c2)Oc2ccc(NC(=O)C3CCCCC3)cc2C1=O`, the cytotoxicity call is “inactive”.

In the case of `C[C@@H]1CN([C@H](C)CO)C(=O)c2cc(NC(=O)Nc3ccc4c(c3)OCO4)ccc2O[C@@H]1CN(C)S(C)(=O)=O`, the cytotoxicity call is “inactive”.

Regarding `COc1ccc2c3c(n(c2c1)C)[C@H](CO)N(C[C@]13CCN(CC1)C(=O)C1CCOCC1)C(=O)C1CCOCC1`, the cytotoxicity call is “inactive”.

As to `C[C@@H]1CN([C@@H](C)CO)C(=O)CCCn2nncc2CO[C@H]1CN(C)C(=O)Nc1ccc(C(C)(C)C)cc1`, the cytotoxicity call is “inactive”.

`C[C@@H]1CN([C@H](C)CO)C(=O)Cc2cc(NC(=O)Cc3ccccc3)ccc2O[C@@H]1CN(C)Cc1ccc(C(F)(F)F)cc1`: the cytotoxicity call was “active”.

Consider `C[C@H](CO)N1C[C@H](C)[C@H](CN(C)C(=O)Nc2cccc(F)c2)OCc2ccccc2-c2ccccc2C1=O`, for which the cytotoxicity call was “inactive”.

Regarding `C[C@H]1CN([C@@H](C)CO)C(=O)c2cccc(NC(=O)Nc3ccc(C(F)(F)F)cc3)c2O[C@H]1CN(C)Cc1ccc(C(F)(F)F)cc1`, the cytotoxicity call is “inactive”.

Take `C[C@H]1CCCCO[C@@H](CN(C)CC2CCCCC2)[C@@H](C)CN([C@@H](C)CO)C(=O)c2cc(NC(=O)C3CCCCC3)ccc2O1`: the cytotoxicity call is “inactive”.

As to `C[C@H]1CN([C@@H](C)CO)C(=O)CCCn2cc(nn2)CO[C@@H]1CN(C)C(=O)Nc1cccc(Oc2ccccn2)c1`, the cytotoxicity call is “inactive”.

Turning to `C[C@@H]1CN([C@H](C)CO)C(=O)Cc2cc(NC(=O)Nc3ccccc3)ccc2O[C@@H]1CN(C)Cc1ccc(C(=O)Nc2ccccc2N)cc1`, the cytotoxicity call is “active”.

For the compound `C[C@H](CO)N1C[C@H](C)[C@@H](CN(C)C(=O)Nc2cccc3ccccc23)Oc2ccc(NC(=O)Nc3ccc(C(F)(F)F)cc3)cc2C1=O`, the cytotoxicity call is “inactive”.

`Cc1noc(C)c1S(=O)(=O)N(C)C[C@@H]1Oc2ccc(NC(=O)Cc3ccccc3)cc2CC(=O)N([C@@H](C)CO)C[C@H]1C`: the cytotoxicity call was “inactive”.

For `CC(C)(C)c1ccc(CSCc2nc3ccccc3[nH]2)cc1`, the cytotoxicity call is “active”.

For the compound `C[C@@H]1CN([C@@H](C)CO)C(=O)c2cccc(NS(=O)(=O)c3ccccc3)c2O[C@@H]1CN(C)Cc1ccncc1`, the cytotoxicity call was “inactive”.

As to `C=CCOc1ccc(C(=O)C2=C(O)C(=O)N(CCCN3CCOCC3)[C@@]23C(=O)N(C)c2ccccc23)cc1C`, the cytotoxicity call is “inactive”.

Turning to `C[C@@H]1CN([C@@H](C)CO)C(=O)c2cc(NS(=O)(=O)c3ccccc3)ccc2O[C@@H](C)CCCCO[C@H]1CN(C)C(=O)Nc1ccc(C(F)(F)F)cc1`, the cytotoxicity call was “inactive”.

Regarding `OC[C@H]1O[C@@H](n2cnc3c(NC4CCCC4)ncnc32)[C@H](O)[C@@H]1O`, the cytotoxicity call was “inactive”.

Take `COc1ccc(S(=O)(=O)N(C)C[C@@H]2Oc3ccc(NS(=O)(=O)c4cccs4)cc3C(=O)N([C@H](C)CO)C[C@H]2C)cc1`: the cytotoxicity call was “inactive”.

As for `C[C@H](N[C@@H](CCc1ccccc1)C(=O)O)C(=O)N1CCC[C@H]1C(=O)O`, the cytotoxicity call was “inactive”.

Consider `C#CCN1C(=O)N(C(=O)c2ccccc2)[C@@H]2c3ccccc3O[C@@]1(COCc1ccc(OC)cc1)[C@@H]2CO[Si](C)(C)C(C)(C)C`, for which the cytotoxicity call is “inactive”.

As for `C[C@@H]1CN([C@H](C)CO)S(=O)(=O)c2ccc(C#Cc3ccncc3)cc2O[C@@H]1CN(C)C(=O)C1CCCCC1`, the cytotoxicity call was “active”.

Take `CCN(CC)C(C)CN1c2ccccc2Sc2ccccc21.Cl` (stereo not given): the cytotoxicity call is “active”.

As for `NCCN1C(=O)c2[nH]nc(-c3ccccc3)c2[C@H]1c1ccccc1`, the cytotoxicity call is “active”.

As to `C[C@H](CO)N1C[C@H](C)[C@@H](CN(C)S(=O)(=O)c2cccs2)OCCCC[C@H](C)Oc2ccc(NC(=O)Nc3ccc(F)cc3)cc2C1=O`, the cytotoxicity call was “inactive”.

`Cc1ccccc1S(=O)(=O)N1C[C@@H](O)COC[C@H]2O[C@@H](CC(=O)N3CCC(Cc4ccccc4)CC3)CC[C@@H]21`: the cytotoxicity call was “inactive”.

As to `COc1ccc(NC(C)=S)cc1C`, the cytotoxicity call is “inactive”.

Turning to `COc1ccc(CN(C)C[C@@H]2Oc3c(NS(=O)(=O)c4cn(C)cn4)cccc3C(=O)N([C@@H](C)CO)C[C@H]2C)cc1`, the cytotoxicity call is “inactive”.

As for `C[C@H]1CN([C@@H](C)CO)C(=O)Cc2cc(NC(=O)CCN3CCOCC3)ccc2O[C@H]1CN(C)Cc1ccc2c(c1)OCO2`, the cytotoxicity call is “inactive”.

For the compound `C[C@@H]1CN([C@@H](C)CO)C(=O)c2cccc(NC(=O)C3CCCCC3)c2O[C@@H]1CN(C)Cc1ccc(C(F)(F)F)cc1`, the cytotoxicity call is “inactive”.

As for `O=C(C[C@H]1CC[C@@H]2[C@H](COC[C@@H](O)CN2C(=O)Nc2ccc(Cl)cc2)O1)NC1Cc2ccccc2C1`, the cytotoxicity call was “inactive”.

On to `C[C@@H]1CN([C@H](C)CO)C(=O)c2cc(NS(=O)(=O)c3cccs3)ccc2O[C@@H](C)CCCCO[C@H]1CN(C)Cc1ccc2c(c1)OCO2`, for which the cytotoxicity call was “inactive”.

With `CC(C)(O)CC(=O)NCCn1ccc2ncnc(Nc3ccc(Oc4cccc(C(F)(F)F)c4)c(Cl)c3)c21`, the cytotoxicity call is “inactive”.

For the compound `C[C@@H]1CCCCO[C@H](CN(C)Cc2ccc(C(F)(F)F)cc2)[C@H](C)CN([C@H](C)CO)C(=O)c2cc(NC(=O)Nc3ccc(C(F)(F)F)cc3)ccc2O1`, the cytotoxicity call is “active”.

For `C[C@@H]1CN([C@@H](C)CO)C(=O)c2cccc(NC(=O)Nc3ccc(C(F)(F)F)cc3)c2O[C@@H]1CN(C)S(=O)(=O)c1ccc(Cl)cc1`, the cytotoxicity call is “inactive”.

On to `C[C@@H]1CN([C@@H](C)CO)C(=O)c2cc(C#CC3(O)CCCC3)cnc2O[C@H]1CN(C)C(=O)Nc1ccc2c(c1)OCO2`, for which the cytotoxicity call was “inactive”.

Turning to `Cn1nccc1NC(=O)/C=C/C(=O)O`, the cytotoxicity call is “inactive”.

Take `Cc1ccc(S(=O)(=O)N[C@@H]2CC[C@@H](CC(=O)N3CCC(Cc4ccccc4)CC3)O[C@@H]2CO)cc1`: the cytotoxicity call was “inactive”.

With `COc1ccc(S(=O)(=O)N(C)C[C@H]2Oc3ccc(NC(=O)C4CC4)cc3C(=O)N([C@@H](C)CO)C[C@H]2C)cc1`, the cytotoxicity call is “inactive”.

For `C[C@@H]1CCCCO[C@@H](CN(C)Cc2ccc(C(F)(F)F)cc2)[C@@H](C)CN([C@@H](C)CO)C(=O)c2cc(NS(=O)(=O)c3ccccc3)ccc2O1`, the cytotoxicity call is “active”.

As to `O=C(C[C@@H]1CC[C@H]2[C@@H](COC[C@@H](O)CN2C(=O)Nc2ccc(C(F)(F)F)cc2)O1)NCCc1ccncc1`, the cytotoxicity call is “inactive”.

Consider `C[C@@H]1CN([C@@H](C)CO)C(=O)c2cc(NC(=O)Nc3cccc4ccccc34)ccc2O[C@H]1CN(C)Cc1ccc(-c2ccccc2)cc1`, for which the cytotoxicity call was “inactive”.

As for `O=S(=O)(NCC[C@@H]1CC[C@H](NS(=O)(=O)c2ccccc2Cl)[C@H](CO)O1)c1ccc(F)cc1`, the cytotoxicity call was “inactive”.

`COCc1nc(C)c(CN)s1`: the cytotoxicity call was “inactive”.

As for `COc1ccccc1S(=O)(=O)N(C)C[C@H]1Oc2cc(C#CCC(C)C)ccc2S(=O)(=O)N([C@@H](C)CO)C[C@@H]1C`, the cytotoxicity call is “inactive”.

With `C[C@H](CO)N1C[C@H](C)[C@H](CN(C)S(=O)(=O)c2ccc(F)cc2)Oc2ncc(C#Cc3cccc(F)c3)cc2C1=O`, the cytotoxicity call is “active”.

Consider `COc1ccc(S(=O)(=O)N(C)C[C@@H]2Oc3ccc(N(C)C)cc3C(=O)N([C@@H](C)CO)C[C@H]2C)cc1`, for which the cytotoxicity call is “active”.

`C[C@H]1CN([C@@H](C)CO)C(=O)c2cc(NS(=O)(=O)c3ccc(Cl)cc3)ccc2O[C@H]1CN(C)Cc1ccc(C(F)(F)F)cc1`: the cytotoxicity call was “inactive”.

Regarding `O=C1OC(c2cc(I)c(O)c(I)c2)(c2cc(I)c(O)c(I)c2)c2ccccc21`, the cytotoxicity call is “inactive”.

As to `C[C@@H](NC(=O)C[C@@H]1C=C[C@H](NC(=O)CN2CCOCC2)[C@H](CO)O1)c1ccccc1`, the cytotoxicity call is “inactive”.

Consider `COCCNCc1ccc(-c2cc3nccc(Oc4ccc(NC(=O)C5(C(=O)Nc6ccc(F)cc6)CC5)cc4F)c3s2)nc1`, for which the cytotoxicity call is “active”.

As for `COc1ccc(NC(=O)N(C)C[C@H]2Oc3c(NC(=O)Nc4ccc(C(F)(F)F)cc4)cccc3C(=O)N([C@@H](C)CO)C[C@H]2C)cc1`, the cytotoxicity call was “active”.

On to `C[C@@H]1CN([C@H](C)CO)C(=O)c2ccccc2-c2ccccc2CO[C@@H]1CN(C)S(=O)(=O)c1ccc(C(F)(F)F)cc1`, for which the cytotoxicity call was “inactive”.

`Cc1noc(C)c1NC(=O)N(C)C[C@@H]1Oc2ccc(NC(=O)C3CC3)cc2CC(=O)N([C@@H](C)CO)C[C@H]1C`: the cytotoxicity call is “inactive”.

For `COc1ccc(S(=O)(=O)N(C)C[C@H]2Oc3ccc(NC(=O)CCC(F)(F)F)cc3CC(=O)N([C@@H](C)CO)C[C@H]2C)cc1`, the cytotoxicity call is “inactive”.

`C[C@@H]1CN([C@@H](C)CO)C(=O)c2cccc(NC(=O)Nc3ccccc3)c2O[C@H]1CN(C)Cc1ccc(-c2ccccc2)cc1`: the cytotoxicity call was “inactive”.

Consider `C[C@@H]1CN([C@H](C)CO)C(=O)c2cc(NC(=O)CCCN(C)C)ccc2O[C@@H](C)CCCCO[C@H]1CN(C)Cc1ccc(C(F)(F)F)cc1`, for which the cytotoxicity call is “inactive”.

As for `O=C(C[C@@H]1CC[C@@H]2[C@H](COC[C@@H](O)CN2C(=O)Nc2ccc(Cl)c(Cl)c2)O1)NCc1ccc(Cl)c(Cl)c1`, the cytotoxicity call is “inactive”.

On to `C[C@@H]1CCCCO[C@@H](CN(C)C(=O)Nc2ccc(C(F)(F)F)cc2)[C@H](C)CN([C@H](C)CO)C(=O)c2cc(NS(=O)(=O)c3ccc(Cl)cc3)ccc2O1`, for which the cytotoxicity call was “inactive”.

As for `C[C@@H]1CCCCO[C@@H](CN(C)C(=O)C2CCCCC2)[C@H](C)CN([C@@H](C)CO)C(=O)c2cc(NS(=O)(=O)c3ccccc3)ccc2O1`, the cytotoxicity call is “active”.

Regarding `CN(C)CC(=O)N[C@H]1CC[C@H](CCNS(=O)(=O)c2ccccc2)O[C@H]1CO`, the cytotoxicity call was “inactive”.

For the compound `CC(=O)Nc1nc(C(=O)O)cs1`, the cytotoxicity call is “inactive”.

Take `C[C@@H]1CN([C@H](C)CO)C(=O)c2cc(NC(=O)Cc3cn(C)c4ccccc34)ccc2O[C@H]1CN(C)Cc1ccc(Cl)c(Cl)c1`: the cytotoxicity call was “inactive”.

Consider `COc1ccc([Si](C)(C)[C@H]2[C@H](CC(=O)N3Cc4ccccc4C[C@H]3CO)O[C@@]3(C(=O)N(Cc4cccc(N5CCOC5=O)c4)c4ccccc43)[C@@H]2C)cc1`, for which the cytotoxicity call is “inactive”.

Take `C[C@H](CO)N1C[C@H](C)[C@@H](CN(C)S(=O)(=O)c2ccc(F)cc2)OCCCC[C@H](C)Oc2ccc(NC(=O)Nc3ccc(C(F)(F)F)cc3)cc2C1=O`: the cytotoxicity call is “inactive”.
